Consider 26 molecules from PubChem BioAssay (NCI).

Molecules are shown by their SMILES. About 83,000 compounds went through this panel and 20% of them were active in at least one assay; those are over-represented in the sample as a whole.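 In brief: 96-well plates, 48 h treatment, single concentration, percent growth endpoint.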 Calls of active or inactive are those of the source. Rule for the calls: active = growth percent below 10; inactive = the rest.

The experiment has as its system HL-60(TB) leukemia. Briefly: NCI-60 one-dose screen, 48 h (100 = growth as untreated, 0 = no growth, -100 = all killed). To be noted: 10 µM unless noted.
Turning to `C#CCn1cnc2cnc(Nc3cccc(NC(=O)CCl)c3)nc21`, the growth is -7.95% [6.25 µM] (active).
The figure for `N#C/C(C(=O)c1ccccc1)=C1/C(=O)Nc2ccc(Br)cc21` is 146% (inactive); for `COc1cc2oc(-c3cccc(C(=O)Nc4ccc(C)cc4)c3)cc(=O)c2c(OC)c1OC` it is 7.26% (active).
The result for `COc1cc2c3c(c1O)-c1ccccc1[C@@H]1OC(=O)N(CC2)[C@H]31` reads 112% (inactive).
The figure for `COc1ccc2[nH]cc(/C=C3/C(=O)Nc4ccc(F)cc43)c2c1` is 96.6% (inactive); for `C=CCOC(=O)C1=C(C)NC(=O)NC1c1c(Cl)n(C)c2ccccc12` (stereo unspecified) it is 109% (inactive); for `NCCCNc1nc2ccccc2c2c(=O)c3cccc(Cl)c3sc12` it is -45% (active).
For `CC(=O)OC[C@]12CC[C@@H](c3cn(Cc4ccc(Cn5cc([C@@H]6CC[C@]7(COC(C)=O)CC[C@]8(C)[C@H](CC[C@@H]9[C@@]%10(C)CC[C@H](OC(C)=O)C(C)(C)[C@@H]%10CC[C@]98C)[C@@H]67)nn5)cc4)nn3)[C@@H]1[C@H]1CC[C@@H]3[C@@]4(C)CC[C@H](OC(C)=O)C(C)(C)[C@@H]4CC[C@@]3(C)[C@]1(C)CC2`, the growth is 90.5% (inactive).
The figure for `COc1cc(/C=C/C(=O)c2c(C)[n+]([O-])c3ccccc3[n+]2[O-])ccc1O` is 102% (inactive); for `Cc1ccc2sc3c(NCCN)nc4ccccc4c3c(=O)c2c1` it is 53.3% (inactive); for `CCOC(=O)c1c(C)nc2ccccc2c1/C=C/c1ccc(OC)cc1` it is 83.3% (inactive).
The result for `CN(Cc1ccccc1)c1nc(Cl)c(C2CC(c3ccc(Cl)cc3)=NN2c2cc(Cl)cc(Cl)c2)s1` (stereo unspecified) reads 102% (inactive); that for `S=C(Cc1ccc2c(c1)CCCC2)N1CCOCC1`, 85% (inactive).
With `CC1CCCC(CC(N)=O)CC1` (stereo unspecified), the growth is 90.5% (inactive).
The result for `Cc1ccc(-c2nn(-c3ccccc3)cc2C=C2C(=O)ON=C2C(C)C)cc1` reads -37.7% (active); that for `COc1cccc(Cc2nn3cc(-c4ccccc4)nc3s2)c1`, 69.9% (inactive).
Regarding `COc1ccc(C(=O)c2cc(OC)c(OC)c(OC)c2)cc1/C=C/C(=O)c1ccc2c(c1)OCO2`, the growth was 27.5% (inactive).
As to `COc1ccc(C2C=C(c3ccc(Cl)cc3)N=C3SC=C(C)N32)c(Br)c1` (stereo unspecified), the growth was 7.64% (active).
The figure for `O=C(NCc1ccc(Cn2c(=O)sn(-c3ccccc3)c2=O)cc1)OCc1ccc2cccc(O)c2n1` is -56.8% (active); for `O=C(CCl)N1CCN(C/C=C/c2ccccc2)CC1` it is 102% (inactive).
The result for `Fc1ccc(Nc2nnc(-c3ccc(Cl)cc3)o2)cc1` reads 91.4% (inactive); that for `O=C1OC(Oc2ccccc2)(c2ccccc2)c2ccccc21` (stereo unspecified), 83.8% (inactive); that for `O=C(N=Nc1c(Cl)c(O)c2ccccc2c1O)C(=O)Nc1cccc(C(F)(F)F)c1`, 6.33% (active).
With `O=C(N/N=C/c1cc2ccccc2n2nnnc12)Nc1ccccc1`, the growth was 91.8% (inactive).
On to `Cn1cc(C(=O)c2nc(-c3c[nH]c4ccc(F)cc34)no2)c2cc(F)ccc21`, for which the growth was 70.5% (inactive).
The figure for `CCN(CC)CCNCC(O)Cc1ccc(OC)cc1` (stereo unspecified) is 59.1% (inactive).
